# Compound activity from PubChem.
# The list is not random: actives were taken first. Their share in the collection is about 8.9%.
# KB-V1 cytotox: kills drug-selected multidrug resistant KB-V1 cells. hit rate 3.4% among 400,000. KB-V1 MDR cells viability, CellTiter-Glo, 72 h. Potency, µM (top dose mostly 46.1 µM), hits mostly cytotoxic. AID 1347076; further: potency means the concentration at half of the fitted maximal effect; on the % scale 0 is the no-effect control and ±100 the full control effect; nearly all actives have a fitted effect of over 60% in size
#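 Cells of the MDR subline KB-V1 are plated, dosed with compound at multiple concentrations, and incubated 72 h at 37 degrees C; CellTiter-Glo is then added and luminescence read after 10 min.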
# SW480 rereplic: DNA re-replication induction in SW480 cells | SW480 DNA re-replication, Hoechst DNA content imaging, 48 h | Potency, µM (doses to about 46.1 µM), without a hit: top-dose re-replication activation, most hits filed as activators | hit rate 1.8% among 340,000 | AID 624297; further: potency means the concentration at half of the fitted maximal effect; % of control where 0% means no effect; nearly all actives have a fitted effect of over 55% in size
#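 Quantitative HTS format with DMSO vehicle controls; 48 hr drug incubation at 37 C, then 40 min Hoechst staining and scanning imager measurement at 405 nm excitation.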
# MCF10A rerep: inducers of DNA re-replication in MCF 10A breast cells; MCF 10A DNA re-replication, Hoechst nuclear intensity, 48 h; Potency, µM (top dose mostly 46.1 µM), inactives show at the top dose activity, positive = re-replication, actives largely listed as activators; hit rate 2.9% among 350,000; further: potency means the concentration at half of the fitted maximal effect; % of control where 0% means no effect; nearly all actives have a fitted effect of over 50% in size
# DRD3 agonist: agonists of human D3 dopamine receptor. hit rate 0.58% among 410,000. D3R DiscoveRx beta-arrestin cells, luminescence, 90 min. max activation, %. P35462; in the data active means max activation above about 30%; further: 0% is about no effect
# Target sequence (P35462 whole entry, looked up): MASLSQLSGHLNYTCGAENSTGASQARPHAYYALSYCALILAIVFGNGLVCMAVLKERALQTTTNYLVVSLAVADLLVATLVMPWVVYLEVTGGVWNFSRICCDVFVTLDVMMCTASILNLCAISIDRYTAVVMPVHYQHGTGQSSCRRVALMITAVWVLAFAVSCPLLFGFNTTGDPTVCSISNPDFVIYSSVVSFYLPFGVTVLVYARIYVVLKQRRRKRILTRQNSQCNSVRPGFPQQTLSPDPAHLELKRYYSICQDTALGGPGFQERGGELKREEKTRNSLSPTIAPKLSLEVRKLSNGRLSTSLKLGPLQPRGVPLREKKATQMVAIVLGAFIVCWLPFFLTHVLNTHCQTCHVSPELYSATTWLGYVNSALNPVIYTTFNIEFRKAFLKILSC
#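 Agonist-mode cell screen: cells plated at 1500/well and incubated overnight at 37 °C, then exposed to library compounds for 90 min at 37 °C. Detection reagent was added for 30–60 min at room temperature, and luminescence was read.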
# DRD3 antagonist: antagonists of human D3 dopamine receptor. AID 652054. hit rate 2.5% among 360,000. max response, negative = inhibition, %. D3R cells, DiscoveRx beta-arrestin luminescence, antagonist mode; active compounds read low; in the data active means max response below about -50%; inconclusive means no clear call, values can overlap the other calls; further: on the % scale 0 is the no-effect control and ±100 the full control effect
#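 Cells plated overnight at 1500 cells/well, then exposed to library compounds with dopamine controls for 90 minutes at 37 degrees C. DiscoveRx reagent added for 30–60 minutes at room temperature; luminescence read, quantitative HTS format.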
# KB-3-1 cytotox: kills parental KB-3-1 adenocarcinoma cells; hit rate 1.4% among 400,000; KB-3-1 viability, CellTiter-Glo ATP luminescence, 72 h; AID 1347075; Potency, µM (doses to about 46.1 µM), usual class: cytotoxic; further: potency means the concentration at half of the fitted maximal effect; on the % scale 0 is the no-effect control and ±100 the full control effect; nearly all actives have a fitted effect of over 60% in size
#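 Cytotoxicity measured as CellTiter-Glo luminescence after 72 h at 37 C. Compound titrations were pinned onto drug-naive KB-3-1 parental adenocarcinoma cells grown in DMEM with 10% FBS, and normalized data fitted to concentration-response curves.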
# An asterisk follows results filed as active; i = inactive; ? = inconclusive; · = not tested or not shown; ! = not confirmed by another sample; [ ] = dose if it differs, or a comment. Unless noted, the call rests on the fitted dose curve; in most records, active means well fitted curve in the direction sought with a large enough effect; inconclusive means small, poorly fitted or top-dose-only effect, or another doubt; inactive means no such curve, though single readings can be large; an effect the other way counts as inactive or inconclusive.
SMILES,KB-V1 cytotox,SW480 rereplic,MCF10A rerep,DRD3 agonist,DRD3 antagonist,KB-3-1 cytotox
CCOC(=O)c1cc2ccccc2n1C1CCN(Cc2ccccc2)CC1,i,·,·,-15,-116*,i
CCc1nc(N2CCNCC2)c(C#N)c2c1CSC(C)(C)C2,i,-6%,25%,-3,-74*,i
COC(=O)C1=C(c2ccc3ccccc3c2)C[C@@H]2CC[C@H]1N2C(=O)N1CCOCC1,i,0%,?,-26,-3,i
CNCC[C@H](Oc1cccc2ccccc12)c1cccs1,?,13µM*,-37%,-15,0,?
CCC(=NCc1ccc(F)cc1)c1c(O)n(C)c(=O)n(C)c1=O,15µM*,-20%,-2%,1,39,?
CCN(c1ccc(C)cc1C)S(=O)(=O)c1nnc(NC(=O)c2ccco2)s1,i,?,21µM*,-4,?,i
CC(=NCCN1CCCCC1)c1c(O)[nH]c(=O)[nH]c1=O,i,-6%,-2%,-2,-53*,i
C=CCn1cc(C=C2C(=O)NC(=O)NC2=O)c2ccccc21,i,-11%,5%,3,9,i
CC(C)(C)NC(=O)N1c2ccccc2Sc2ccccc21,i,-5%,?,-1,10,?
Oc1ccc2ccccc2c1CN1CC=C(c2ccccc2)CC1,i,-28%,0%[9.22 µM],-12,?,i
C=CCN1C(=O)NC(=O)/C(=C/C=C/c2ccccc2)C1=O,i,?,?,2,-1,i
CC(C)(O)C1C2OC(=O)C1[C@]1(O)C[C@H]3O[C@]34C(=O)O[C@H]2[C@]14C (some centres not stated) (tested in a mixture with another compound),·,-1%,4%,·,·,·
CC1(C)CC/C(=C/c2ccc(Cl)cc2)C1(O)Cn1cncn1 (configuration not stated),·,·,·,-14,·,·
c1ccc(CCn2nnnc2CN2CCC(n3nnc4ccccc43)CC2)cc1,5.8µM*,10%,0%,-2,?,i
Cc1[nH]c2ccccc2c1C(=O)CN1CC=C(c2ccccc2)CC1,i,?,18µM*,1,?,?
CCCCCN1C(=O)c2ccccc2[C@@]2(C(=O)OCC)Cc3cc(Cl)ccc3[C@@H]12,i,·,·,-8,?,?
COCOC1CCC2C3CCC4=CC(=O)CCC4=C3C=CC12C (configuration not stated),?,0%,-1%,-12,16,i
C#C[C@]1(O)CC[C@H]2[C@@H]3CCC4=CC(=O)CCC4(C)[C@H]3CCC21C (some centres not stated),·,1%,2%,·,·,·
CC(C)Cc1nc(N2CCNCC2)c(C#N)c2c1CCC2,?,-31%,-7%,-18,?,i
Clc1ccc2c(c1)C(OC1CN3CCC1CC3)c1ccccc1CS2 (configuration not stated),16µM*,?,?,-48,-28,?
CC(=O)N1CCC(N2CCCC(C(=O)c3cccc(Cl)c3)C2)CC1 (configuration not stated),i,-3%,2%,129*,-12,i
Cc1cc(S(=O)(=O)NC(C)C)ccc1OCC(=O)N1CCN(Cc2ccc3c(c2)OCO3)CC1,2.6µM*,-2%,-1%,6,-10,16µM*
CCN(Cc1ccc(Cl)nc1)/C(=C/[N+](=O)[O-])NC,·,-2%,3%,-9,·,·
C=CCn1c(O)c(C(CC)=NCCCO)c(=O)[nH]c1=O,i,-9%,16%,-11,?,i
O=C(c1cc2cc(F)ccc2[nH]1)N1CCC2(CC1)OCCO2,i,-2%,4%,-3,-7,i
SMILES,KB-V1 cytotox,SW480 rereplic,MCF10A rerep,DRD3 agonist,DRD3 antagonist,KB-3-1 cytotox
COc1ccc(NC(=O)c2cn(CCC#N)nc2-c2cccc([N+](=O)[O-])c2)cc1,i,-7%,-1%,2,0,i
O=C1OC(c2ccc(O)c(S(=O)(=O)O)c2)(c2ccc(O)c(S(=O)(=O)O)c2)c2c(Br)c(Br)c(Br)c(Br)c21,·,-2%,-5%,5,·,·
C[C@H](CN1CCOCC1)C(C(=O)N1CCCC1)(c1ccccc1)c1ccccc1,·,·,·,-14,·,·
CSCCC(c1nnnn1C1CCCC1)N1CCC(n2c(=O)[nH]c3ccccc32)CC1 (configuration not stated),23µM*,·,·,8,20,i
Oc1c(Br)c(Br)c(Br)c(Br)c1Br,i,-19%,?,-85,-55*,i
CCOC(=O)c1c(C=O)c2ccccc2n1Cc1ccccc1,21µM*,?,?,4,17,?
COC(=O)C1=C(c2cc3ccccc3o2)C[C@@H]2CC[C@H]1N2C(=O)NC(C)C,i,10µM*,15%,-12,-19,i
Nc1c(Cl)c(Cl)c(Cl)c(Cl)c1Cl,·,·,·,12,·,·
C[C@]12CC[C@H]3C(CCC4(O)CC(O)CC[C@]34C=O)C1=CC[C@H]2c1ccc(=O)oc1 (some centres not stated),i,?,20%,-2,-6,23µM*
O=C1c2ccccc2C(=O)N1SC1CCCCC1,i,?,?,1,-92*,i
C[C@@H]1O[C@@H](O[C@@H]2C=C3CC[C@@H]4[C@H](CC[C@]5(C)[C@@H](c6ccc(=O)oc6)CC[C@]45O)[C@@]3(C)CC2)[C@H](O)[C@H](O)[C@H]1O,·,·,·,3,·,·
CC(C)N(CC[C@@](C(N)=O)(c1ccccc1)c1ccccn1)C(C)C,·,-3%,-5%,·,·,·
COC(=O)C1=C(c2cccc(OCc3ccccc3)c2)C[C@@H]2CC[C@H]1N2C(=O)NCCOc1ccccc1,?,-33%,13µM*,-31,-12,?
COC(=O)C1=C(c2cc3ccccc3o2)C[C@@H]2CC[C@H]1N2C(=O)NCCNC(C)=O,i,6%,-7%,41*,8,i
CCN(CCO)CCn1c(Cc2ccccc2)nc2c1c(=O)n(C)c(=O)n2C,·,·,·,2,·,·
COc1ccc(S(=O)(=O)Nc2ccc3c(c2)CC(=O)N([C@@H](C)CO)C[C@H](C)[C@@H](CN(C)S(=O)(=O)c2ccc(F)cc2)O3)cc1,i,?,-2%,-33,-1,i
CC(=O)[C@H]1CC[C@H]2[C@@H]3CC[C@H]4C[C@H](O)CC[C@]4(C)[C@H]3C(=O)C[C@]12C,i,3%,9%,-9,13,i
